# Only some compounds are listed: those with a hit (about 17% of all), similar ones and a draw of the others.
# TDP1 inh: inhibitors of human tyrosyl-DNA phosphodiesterase TDP1; Q9NUW8; recombinant TDP1, AlphaScreen DNA substrate cleavage; Potency, µM (series often up to 130 µM), inactives show top-dose activity change, negative = inhibition, hits mostly inhibitors; 350,000 tested, 0.28% active; AID 485290; note: % is set by controls: 0 for no effect and ±100 for the full control effect; nearly all actives have a fitted effect of over 40% in size
# Target sequence (Q9NUW8 whole entry, looked up): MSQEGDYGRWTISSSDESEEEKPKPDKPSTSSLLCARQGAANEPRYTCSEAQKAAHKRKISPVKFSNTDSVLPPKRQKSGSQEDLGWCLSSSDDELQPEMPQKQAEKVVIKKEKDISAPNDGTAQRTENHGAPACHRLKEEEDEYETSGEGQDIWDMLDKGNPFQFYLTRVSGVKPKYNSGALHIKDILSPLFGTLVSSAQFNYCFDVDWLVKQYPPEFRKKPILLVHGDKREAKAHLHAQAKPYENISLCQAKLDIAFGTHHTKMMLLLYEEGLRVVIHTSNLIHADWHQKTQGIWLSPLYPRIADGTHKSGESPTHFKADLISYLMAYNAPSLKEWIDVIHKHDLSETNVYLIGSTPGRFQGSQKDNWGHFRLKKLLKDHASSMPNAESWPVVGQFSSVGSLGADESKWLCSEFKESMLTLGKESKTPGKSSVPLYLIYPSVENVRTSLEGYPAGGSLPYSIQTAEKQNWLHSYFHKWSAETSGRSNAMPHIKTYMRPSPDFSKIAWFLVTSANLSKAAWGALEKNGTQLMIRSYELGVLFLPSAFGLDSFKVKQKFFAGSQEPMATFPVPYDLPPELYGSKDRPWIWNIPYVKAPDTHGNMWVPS
#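 Compounds were preincubated with Tdp1 (1 nM final) for 15 min at room temperature before substrate (15 nM final) started a 5 min reaction; beads (10 ug/ml final) were then added for 10 min before AlphaScreen detection.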
# TDP1 cell CPT: growth inhibition of DT40 Tdp1-/-;hTDP1 cells with camptothecin (screen for TDP1 inhibitors) | chicken DT40 Tdp1-/-;hTDP1 cells + 20 nM CPT, ATP luminescence, 48 h | Potency, µM (series often up to 46.2 µM), for the others: at the highest dose activity change, negative = growth inhibition, usual class: inhibitors | 420,000 tested, 12% active | AID 686979; note: % is set by controls: 0 for no effect and ±100 for the full control effect; nearly all actives have a fitted effect of over 55% in size
#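 Chicken DT40 Tdp1-/- cells complemented with human TDP1, 400 cells/well, exposed to compounds plus 20 nM camptothecin for at least 48 h at 37 C; viability read as ATP content by CellTiter-Glo luminescence.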
# ClpP mod: qHTS Assay for Activators of ClpP; ATP-dependent Clp protease proteolytic subunit (Bacillus subtilis (strain 168)), P80244; purified B. subtilis ClpP, FRET peptide cleavage, 20 min; Potency, µM (doses to about 57.5 µM), for the others: top-dose activity change, negative = active; 340,000 tested, 1.9% active; active = well fitted falling curve with a large enough effect; inconclusive = small, poorly fitted or top-dose-only effect; inactive = no such curve, though single readings can be large or run the other way; note: the source files actives as falling curves though it sought activators and does not explain the sign; nearly all actives have a fitted effect of over 65% in size
#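 ClpP 10 microg/mL final, pH 8 Tris/KCl buffer with BSA, glycerol, Tween-20; compound pinned in; FRET-FV substrate; RT 20 min; Ex320/Em430; ΔFRET vs ADEP 5.8 microM, DMSO, no enzyme.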
# DT40 TDP1 no CPT: qHTS for Inhibitors of human tyrosyl-DNA phosphodiesterase 1 (TDP1): qHTS in cells in absence of CPT. DT40 Tdp1-/- hTDP1 cells, no CPT, ATP luminescence, 48 h. Potency, µM (series often up to 46.2 µM), without a hit: top-dose activity change, negative = growth inhibition, hits mostly inhibitors. 420,000 tested, 15% active. AID 686978, 2013; note: % is set by controls: 0 for no effect and ±100 for the full control effect; nearly all actives have a fitted effect of over 55% in size
#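 Growth kinetics read by CellTiter-Glo luminescence after ≥48 hr at 37 °C. Cells: DT40 Tdp1-/- stably carrying human TDP1, 400 per well, compound exposure in the absence of CPT (DMSO vehicle).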
# An asterisk follows results filed as active; ? = inconclusive; · = no result shown; ! = not active in a repeat. Unless noted, calls come from the whole dose curve; as a rule, active = well fitted curve in the direction sought with a large enough effect; inconclusive = small, poorly fitted or top-dose-only effect, or another doubt; inactive = no such curve, though single readings can be large; an effect the other way counts as inactive or inconclusive. Potency is the fitted concentration of half-maximal effect.
SMILES,TDP1 inh,TDP1 cell CPT,ClpP mod,DT40 TDP1 no CPT
CSc1ccc(NC(=O)Nc2cccn(Cc3ccccc3F)c2=O)cc1,3%,?,?,26µM*
O=C(CCSc1ccccc1Cl)Nc1cccc([N+](=O)[O-])c1,3%,-10%,·,?
Cc1ccc(CCC(=O)Nc2ncc(Cc3cccc(Cl)c3Cl)s2)o1,3%,0.023µM*,1%,0.016µM*
O=Cc1cn(-c2ccccc2)nc1-c1ccncc1,-3%,?,7%,23µM*
O=C(Nc1cccc(S(=O)(=O)N2CCCC2)c1)c1ccc2c(=O)n3c(nc2c1)CCCCC3,8%,15µM*,1%,16µM*
COc1ccc(-c2noc(CCCC(=O)NCC3CCCO3)n2)cc1 (stereo unspecified),·,-10%,·,?
CCN(CC)c1ccc(SS(=O)(=O)O)cc1,8%,-9%,14µM*!,-28%
COc1ccc(C(=O)C2CCCN(C/C=C/c3ccccc3OC)C2)c(OC)c1 (stereo unspecified),·,21µM*,·,2.6µM*
Cc1ccc(-c2csc3nc[nH]c(=S)c23)cc1,-4%,3.3µM*,1%,5.2µM*
O=C(CSc1nnc(-c2ccccn2)o1)Nc1ccccc1,-3%,0%,·,-1%
O=C(CSc1nccn1Cc1ccc(F)cc1)Nc1nc2ccccc2s1,11%,18µM*,-1%,23µM*
Cc1ccc(OCC2Cn3c(nc4c3c(=O)[nH]c(=O)n4C)O2)cc1C (stereo unspecified),·,?,·,10µM*
CCOC(=O)c1ccc(NC(=O)CC2C(=O)N(c3ccccc3)C(=O)N2Cc2ccc(C)cc2)cc1 (stereo unspecified),6%,?,-1%,23µM*
O=C(Nc1ccc2c(c1)CCCN2C(=O)c1cccs1)c1ccccc1,1%,16µM*,-3%,13µM*
CC1C/C(=C/c2cccn2C)C(=O)/C(=C/c2cccn2C)C1 (stereo unspecified),15%,23µM*,0%,23µM*
Cc1ccc(NC(=O)[C@H](Cc2ccccc2)N2Cc3ccccc3C2=O)cc1,5%,6%,0%,-23%
Cn1c(-c2ccc(F)cc2)cnc1NCc1cccc([N+](=O)[O-])c1,·,?,2%,?
CC(=O)N1CCN(S(=O)(=O)c2cccc(C(=O)NNC(=O)c3ccc(Br)cc3)c2)CC1,·,0%,0%,3%
NC(=O)CC(NC(=O)c1ccccc1)c1ccc(N2CCCCCCC2)c([N+](=O)[O-])c1 (stereo unspecified),·,8.2µM*,2%,9.2µM*
O=C(c1cccc(S(=O)(=O)N2CCOCC2)c1)N1CCN(C/C=C/c2ccccc2)CC1,2%,?,-1%,?
O=C1c2cc(S(=O)(=O)N3CCOCC3)ccc2-c2ccc(S(=O)(=O)N3CCOCC3)cc21,0%,-29%,1%,-28%
O=C1N/C(=C/c2ccc(N3CCOCC3)o2)C(=O)N1c1ccccc1,-2%,12µM*,-1%,9.2µM*
N#Cc1c(NC(=O)c2cccnc2)sc2c1CCC2,2%,23µM*,2%,?
O=C(CSc1ccc2nc(-c3ccccc3)cn2n1)Nc1cccc(F)c1,5%,?,?,?
O=C(N/N=C/C=C\c1ccccc1[N+](=O)[O-])c1cc(-c2ccccc2)nc2ccccc12,0%,23µM*,-2%,15µM*
SMILES,TDP1 inh,TDP1 cell CPT,ClpP mod,DT40 TDP1 no CPT
CC(=O)c1cccc(NC(=O)CSc2nnc(C(C)N(C)C)n2-c2ccc(F)cc2)c1 (stereo unspecified),5%,?,·,?
CC(=O)c1sc(=S)n(-c2ccc(Cl)cc2)c1C,0%,18µM*,1%,?
COc1ccc(/C=C2\SC(=Nc3ccccc3OC)NC2=O)cc1,7%,23µM*,1%,?
COc1cc(NC(=O)c2cc3ccccc3cc2O)c(OC)cc1Cl,·,15µM*,13%,10µM*
CC(C)C(N)c1csc(Nc2ccc(C(=O)c3ccccc3)cc2)n1 (stereo unspecified),·,?,-6%,?
CCOC(=O)c1c(CSC(=N)N)n(C)c2cc(Br)c(OC(C)=O)cc12,·,16µM*,·,16µM*
Cc1cccc(CN2[C@H](COC(=O)Nc3ccccc3)C=CS2(=O)=O)c1,·,?,-1%,?
O=C(c1cccs1)N1CCCc2cc(NS(=O)(=O)c3ccc(Br)cc3)ccc21,9%,?,-2%,?
COc1ccc(N2CC(C(=O)N3CCC4(CC3)CC(=O)c3ccccc3O4)CC2=O)cc1 (stereo unspecified),2%,?,?,?
COc1ccc(S(=O)(=O)Nc2ccc3c(c2)C(=O)N([C@H](C)CO)C[C@H](C)[C@@H](CN(C)S(=O)(=O)c2ccc(OC)cc2)O3)cc1,·,?,0%,?
COc1ccc(C(NC(=O)c2ccc(-c3ccccc3)cc2)c2ccccc2)cc1 (stereo unspecified),-8%,13µM*,-2%,13µM*
CCCCN(C)CCNC(=O)Cn1ncc2c([nH]c3ccccc32)c1=O,0%,1%,5%,0%
CC1(C)CC(=O)C(C(C2=C(O)CC(C)(C)CC2=O)c2ccc([N+](=O)[O-])cc2)C(=O)C1 (stereo unspecified),0%,?,1%,-16%
COC(=O)CN1C(=O)C(O)(CC(=O)c2ccc(C)cc2)c2cc(Br)ccc21 (stereo unspecified),9%,?,0%,-2%
O=C(CCn1c(=O)[nH]c2ccccc21)NCC1Cc2cc(Cl)cc(-c3ccncc3)c2O1 (stereo unspecified),·,4%,·,-27%
CC(=O)Nc1ccc(NC(=O)CSc2cn(CC(=O)N(C(C)C)C(C)C)c3ccccc23)cc1,3%,-29%,1%,?
Cc1ccc(Cn2nnnc2CN2CCC(NC(=O)c3ccc(Br)cc3)CC2)cc1,7%,?,1%,18µM*
CCCOc1cccn2c(N(C=O)Cc3ccc(OC)cc3)c(CC)nc12,·,16µM*,-6%,?
CC(C)c1c(O)ccc2c1CCC1[C@@](C)(C=O)CCC[C@@]21C (stereo partly specified),11%,?,·,?
c1ccc(N/N=C2\CCCc3ccccc32)nc1,5%,0%,?,-17%
C/C(=N/NS(=O)(=O)c1ccc(Br)cc1)c1cccc(NC(=O)C2CC2)c1,·,-17%,-1%,-6%
CCN(CC(=O)Nc1cccc(F)c1)CC(=O)Nc1ccccc1OC,·,-3%,0%,-1%
CCc1ccccc1NC(=O)C(=O)NCC(c1cccnc1)N1CCc2ccccc21 (stereo unspecified),4%,?,1%,21µM*
CCOc1ccc(C(=O)NCc2ccc3c(c2)CCN3C(=O)c2ccc(C)cc2)cc1OCC,0%,12µM*,-6%,13µM*
COc1ccccc1N1CCN(C(=O)CN(CCc2ccccc2)S(C)(=O)=O)CC1,2%,?,2%,10µM*
CCc1ccc(NC(=O)CSc2nc3c(c(=O)[nH]2)CN(Cc2ccc(C)cc2)CC3)cc1,3%,?,0%,?
CCN(Cc1ccccc1)CC(O)COC(c1ccc(OC)cc1)c1ccc(OC)cc1 (stereo unspecified),·,21µM*,·,21µM*
COc1ccc(N2CCN(CCN3C(=O)c4ccccc4C3=O)CC2)cc1,·,2%,·,8%
Cc1cc(C)cc(C(=O)OCC(=O)N2CCCCCC2)c1,1%,4%,-1%,-8%
